# Measurements published in PubChem BioAssay (NCATS).
# Results filed as inconclusive are left out. Entries that show only a call come without a potency. Activity calls are given as the source filed them. Unless noted, calls follow the shape of the dose curve; as a rule, active = well fitted activation curve with a large enough effect; inconclusive = small, poorly fitted or top-dose-only effect; inactive = no such curve, though single readings can be large or run the other way.
# Biological target: Parathyroid hormone/parathyroid hormone-related peptide receptor (Homo sapiens) (UniProt Q03431)
# Assay: qHTS for PTHR1 Agonists: Optimization Screen against the NCGC LOPAC library (AID 1347079);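 also: GloSensor cAMP luminescence in HEK-293 GP2 cells expressing human PTHR1 with IBMX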
# Conditions: HEK293 GP2 PTHR1 GloSensor cAMP luminescence, 1 h; series mostly up to 57.1 µM
# In short: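 Compounds were tested across a qHTS titration. PTHR1-expressing GP2 cells report cAMP rises via GloSensor luminescence after 1 hr compound exposure at 37C with IBMX present.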
# Chain of Parathyroid hormone/parathyroid hormone-related peptide receptor (Homo sapiens) (Q03431 whole entry, looked up): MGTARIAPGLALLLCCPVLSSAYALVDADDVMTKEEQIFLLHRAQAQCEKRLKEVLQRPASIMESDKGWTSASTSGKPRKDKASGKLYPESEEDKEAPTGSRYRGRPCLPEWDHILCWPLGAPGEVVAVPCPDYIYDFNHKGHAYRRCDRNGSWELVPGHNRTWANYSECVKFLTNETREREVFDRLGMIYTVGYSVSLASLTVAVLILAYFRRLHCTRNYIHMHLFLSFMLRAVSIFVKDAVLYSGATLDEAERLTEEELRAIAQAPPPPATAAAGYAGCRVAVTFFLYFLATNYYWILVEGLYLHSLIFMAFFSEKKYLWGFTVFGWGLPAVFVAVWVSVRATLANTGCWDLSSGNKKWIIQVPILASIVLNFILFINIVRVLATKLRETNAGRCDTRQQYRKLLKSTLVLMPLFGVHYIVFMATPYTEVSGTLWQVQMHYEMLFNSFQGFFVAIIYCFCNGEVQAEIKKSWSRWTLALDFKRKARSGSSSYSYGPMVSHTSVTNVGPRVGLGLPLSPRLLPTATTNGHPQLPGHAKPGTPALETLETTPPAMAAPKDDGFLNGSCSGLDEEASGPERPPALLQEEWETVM
row,SMILES,Potency
1,COc1ccc2c(c1O)-c1cccc3c1[C@@H](C2)N(C)CC3,inactive
2,C[C@@H]1O[C@H](C[N+](C)(C)C)CS1,inactive
3,CCCN(CCC)CCc1c[nH]c2ccc(C(N)=O)cc12,inactive
4,CN(N=O)c1ccc(O)c(O)c1,inactive
5,C/C(O)=C(\C#N)C(=O)Nc1cc(Br)ccc1Br,inactive
6,O=c1c2ccccc2[se]n1-c1ccccc1,inactive
7,NC(=O)c1cc(N2CC2)c([N+](=O)[O-])cc1[N+](=O)[O-],inactive
8,C[Se]C[C@H](N)C(=O)O,inactive
9,Oc1ccc2c3c1O[C@H]1c4oc5ccccc5c4C[C@@]4(O)C(C2)N(CC2CC2)CCC314 (stereo not given in full),inactive
10,NC(N)=NOCC[C@H](N)C(=O)O,inactive
11,N[C@@H](CCl)C(=O)O,inactive
12,C=CCN(C1=NCCN1)c1c(Cl)cccc1Cl,inactive
13,C[C@@H]1[C@@H]2Cc3ccc(O)cc3[C@@]1(C)CCN2CC1CC1,inactive
14,CN(N=O)c1cc(O)ccc1O,inactive
15,CCN(CCCl)Cc1ccccc1Br,inactive
16,C=CCN1CCc2cccc3c2[C@H]1Cc1ccc(O)c(O)c1-3,inactive
17,CCCCCCC(C)(C)c1ccc([C@@H]2C[C@H](O)CC[C@H]2CCCO)c(O)c1,inactive
18,CC(C)[C@@]1(NC(=O)[C@@H]2C[C@@H]3c4cccc5[nH]cc(c45)C[C@H]3N(C)C2)O[C@@]2(O)[C@@H]3CCCN3C(=O)[C@H](Cc3ccccc3)N2C1=O,inactive
19,COc1cc(CC(C)N)c(OC)cc1I (stereo not given),inactive
20,C=CCN1CC[C@]23c4c5ccc(O)c4O[C@H]2/C(=N/NC(=O)c2ccccc2)CC[C@@]3(O)[C@H]1C5,inactive

# Tested on: not listed separately
# Assay: qHTS for Inhibitors of the Functional Ribonucleoprotein Complex (vRNP) of Lassa (LASV) Arenavirus: LASV Primary Screen - GLuc reporter signal (AID 1347082; calls by dose curve; tested in HEK293 reporter line; also: nearly all actives have a fitted effect of over 60% in size)
# Conditions: LASV minigenome vRNP, Gaussia luciferase reporter; series mostly up to 57.5 µM
row,SMILES,Potency
1,O[C@H]1[C@H]2[C@H](O)CCCN2C[C@H]1O,inactive
2,CN[C@H]1C[C@@H](N)[C@H](O)[C@@H](O[C@@H]2O[C@H](CO)[C@H](O)[C@@H]3OC4(O[C@H]23)O[C@H](C(N)CO)[C@H](O)[C@H](O)[C@H]4O)[C@@H]1O (stereo not given in full),inactive
3,COc1ccc2c(c1O)-c1cccc3c1[C@@H](C2)N(C)CC3,inactive
4,C[C@@H]1O[C@H](C[N+](C)(C)C)CS1,inactive
5,C[CH2][Hg][S]c1ccccc1C(=O)O,inactive
6,CCCN(CCC)CCc1c[nH]c2ccc(C(N)=O)cc12,inactive
7,CN(N=O)c1ccc(O)c(O)c1,inactive
8,CC1OC1P(=O)(O)O (stereo not given),inactive
9,C/C(O)=C(\C#N)C(=O)Nc1cc(Br)ccc1Br,inactive
10,CC(C)CC(NP(=O)(O)O[C@@H]1O[C@@H](C)[C@H](O)[C@@H](O)[C@H]1O)C(=O)NC(Cc1c[nH]c2ccccc12)C(=O)O (stereo not given in full),inactive
11,COc1ccc2c(c1)c(CCN1CCOCC1)c(C)n2C(=O)c1cccc(Cl)c1Cl,inactive
12,O=c1c2ccccc2[se]n1-c1ccccc1,inactive
13,NC(=O)c1cc(N2CC2)c([N+](=O)[O-])cc1[N+](=O)[O-],inactive
14,O=P(O)(O)C(Cl)(Cl)P(=O)(O)O,inactive
15,C[Se]C[C@H](N)C(=O)O,inactive
16,CCN(CC)c1ncnc2c1ncn2[C@@H]1O[C@H](COP(=O)(O)OP(=O)(O)C(Br)(Br)P(=O)(O)O)[C@@H](O)[C@H]1O,inactive
17,NC(N)=NOCC[C@H](N)C(=O)O,inactive
18,N[C@@H](CCl)C(=O)O,inactive
19,C=CCN(C1=NCCN1)c1c(Cl)cccc1Cl,inactive
20,C[C@@H]1[C@@H]2Cc3ccc(O)cc3[C@@]1(C)CCN2CC1CC1,inactive
21,CN(N=O)c1cc(O)ccc1O,inactive
22,N#C/C(=C/c1ccc(O)c(O)c1)C(N)=S,inactive
23,CC1=C2C[C@H]3[C@@H](CC=C4C[C@@H](O)CC[C@@]43C)[C@@H]2CC[C@]12O[C@@H]1C[C@H](C)CN[C@H]1[C@H]2C,inactive
24,O=C/C=C/c1ccccc1,inactive
25,CCN(CCCl)Cc1ccccc1Br,inactive
26,C=CCN1CCc2cccc3c2[C@H]1Cc1ccc(O)c(O)c1-3,inactive
27,CN1[C@H]2CC[C@@H]1[C@@H](C(=O)O)[C@@H](OC(=O)c1ccccc1)C2,inactive
28,CCCCCCC(C)(C)c1ccc([C@@H]2C[C@H](O)CC[C@H]2CCCO)c(O)c1,inactive
29,CN(C)[C@@H]1C(=O)C(C(N)=O)=C(O)[C@@]2(O)C(=O)C3=C(O)c4c(O)ccc(Cl)c4[C@@](C)(O)[C@H]3C[C@@H]12,inactive
30,CC(C)[C@@]1(NC(=O)[C@@H]2C[C@@H]3c4cccc5[nH]cc(c45)C[C@H]3N(C)C2)O[C@@]2(O)[C@@H]3CCCN3C(=O)[C@H](Cc3ccccc3)N2C1=O,inactive
